Data taken from PubChem BioAssay (EPA / NIEHS).
Values joined by “and” are separate entries in the source; they are usually repeats but may differ in a detail not shown here. Equal values may be shown once. Results filed as inconclusive are left out. Some compounds were tested as several samples or in several runs, with calls that do not always agree. Active and inactive are the calls of the source. Rule for the calls, unless noted: active = hit-call score of the fitted dose curve at least 0.9, where 1 is the maximum; inactive = score below 0.9.

Legend:
[1] = BSK_3C_VCAM1: BioMAP Diversity Plus: 3C Assay for Vascular cell adhesion molecule 1 (VCAM1) Biomarker Activity (AID 2282999); conditions: BioMAP 3C HUVEC, VCAM1 ELISA, cytokine-stimulated; actives raise or lower the signal
Procedure, shortened: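 Human umbilical vein endothelial cells were dosed with compound for 24 h, after which cell-surface VCAM-1 was quantified by ELISA. Bidirectional curve fitting used DMSO as negative control and activity baseline.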

[2] = BSK_4H_Eotaxin3: BioMAP Diversity Plus: 4H Assay for Eotaxin 3 Biomarker Activity (AID 2283000); conditions: primary human endothelial cells (HUVEC); actives raise or lower the signal
Procedure, shortened: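 Chemicals were added to human umbilical vein endothelium cultures, and Eotaxin-3 was quantified by ELISA at 24 h. Values were derived by bidirectional fitting with DMSO serving as negative control and activity baseline.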

[3] = molecular target: human Peroxisome Proliferator-activated Receptor alpha (PPARa), PPARA (gene 5465) (UniProt Q07869); assay: ATG_PPARa_TRANS: Attagene TRANS-FACTORIAL HepG2 Assay for human Peroxisome Proliferator-activated Receptor alpha (PPARa) (AID 2283001; active = hit-call score of the fitted dose curve at least 0.9, where 1 is the maximum;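 for AC50: potency for gain of reporter signal over DMSO so agonist or activator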)
Chain of human Peroxisome Proliferator-activated Receptor alpha (PPARa), PPARA (gene 5465) (Q07869 whole entry, looked up, the tested form may be a part): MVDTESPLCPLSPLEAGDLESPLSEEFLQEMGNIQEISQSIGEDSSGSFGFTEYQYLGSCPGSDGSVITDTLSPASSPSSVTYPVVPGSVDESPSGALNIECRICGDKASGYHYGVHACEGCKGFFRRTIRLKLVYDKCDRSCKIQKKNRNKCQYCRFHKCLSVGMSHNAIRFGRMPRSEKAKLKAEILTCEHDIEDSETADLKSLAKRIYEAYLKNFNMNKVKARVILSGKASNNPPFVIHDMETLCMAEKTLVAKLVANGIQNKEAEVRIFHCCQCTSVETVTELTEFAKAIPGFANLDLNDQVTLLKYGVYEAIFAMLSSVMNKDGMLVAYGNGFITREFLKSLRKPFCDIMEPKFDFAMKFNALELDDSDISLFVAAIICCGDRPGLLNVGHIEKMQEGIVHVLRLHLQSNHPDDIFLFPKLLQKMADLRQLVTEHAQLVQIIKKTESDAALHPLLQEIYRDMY
Procedure, shortened: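 Gain-of-signal endpoint: reporter mRNA induction relative to DMSO, detected by fluorescent RT-PCR and capillary electrophoresis. HepG2 cells transiently carried GAL4-UAS-driven reporter units plus NR-Gal4 fusion; exposure lasted 24 h.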

[4] = molecular target: human Peroxisome Proliferator-activated Receptor delta (PPARd), PPARD (gene 5467) (UniProt Q03181); assay: ATG_PPARd_TRANS: Attagene TRANS-FACTORIAL HepG2 Assay for human Peroxisome Proliferator-activated Receptor delta (PPARd) (AID 2283002; active = hit-call score of the fitted dose curve at least 0.9, where 1 is the maximum)
Chain of human Peroxisome Proliferator-activated Receptor delta (PPARd), PPARD (gene 5467) (Q03181 whole entry, looked up, the tested form may be a part): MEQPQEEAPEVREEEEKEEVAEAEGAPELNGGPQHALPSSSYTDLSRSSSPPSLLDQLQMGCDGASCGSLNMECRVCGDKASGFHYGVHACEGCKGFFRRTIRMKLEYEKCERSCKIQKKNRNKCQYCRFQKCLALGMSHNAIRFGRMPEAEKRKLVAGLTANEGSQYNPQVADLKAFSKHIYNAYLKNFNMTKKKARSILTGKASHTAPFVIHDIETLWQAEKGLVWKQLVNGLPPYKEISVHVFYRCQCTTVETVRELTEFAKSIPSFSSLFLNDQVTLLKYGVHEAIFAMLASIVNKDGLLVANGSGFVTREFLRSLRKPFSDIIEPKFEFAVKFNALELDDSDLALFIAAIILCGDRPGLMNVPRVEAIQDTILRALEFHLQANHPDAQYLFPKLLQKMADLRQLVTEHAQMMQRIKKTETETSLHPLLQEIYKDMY
Procedure, shortened: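 Measured quantity: GAL4-UAS reporter transcript induction in HepG2 after 24 h chemical dosing, with NR-Gal4 chimeras supplied by transient transfection. Detection by RT-PCR and capillary electrophoresis; upward fit against DMSO.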

[5] = molecular target: human Retinoic Acid Receptor beta (RARb), RARB (gene 5915) (UniProt P10826); assay: ATG_RARb_TRANS: Attagene TRANS-FACTORIAL HepG2 Assay for human Retinoic Acid Receptor beta (AID 2283004; active = hit-call score of the fitted dose curve at least 0.9, where 1 is the maximum)
Chain of human Retinoic Acid Receptor beta (RARb), RARB (gene 5915) (P10826 whole entry, looked up): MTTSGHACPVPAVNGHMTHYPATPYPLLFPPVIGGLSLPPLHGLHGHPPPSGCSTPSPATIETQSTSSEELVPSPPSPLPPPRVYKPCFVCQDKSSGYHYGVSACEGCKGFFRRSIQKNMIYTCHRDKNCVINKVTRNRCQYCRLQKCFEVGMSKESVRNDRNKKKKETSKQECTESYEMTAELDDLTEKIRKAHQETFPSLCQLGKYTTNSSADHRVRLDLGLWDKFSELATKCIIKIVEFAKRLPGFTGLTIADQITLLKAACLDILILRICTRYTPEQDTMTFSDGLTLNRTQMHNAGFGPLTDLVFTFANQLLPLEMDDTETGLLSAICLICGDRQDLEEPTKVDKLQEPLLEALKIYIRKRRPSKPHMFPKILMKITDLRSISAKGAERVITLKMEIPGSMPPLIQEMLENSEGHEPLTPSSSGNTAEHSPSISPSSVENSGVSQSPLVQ
Procedure, shortened: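 Transient transfection of HepG2 with multiple reporter units → chemical dosing, 24 h → total RNA isolation → RT with oligo(dT) → reporter-specific PCR, 6-FAM primer extension, HpaI digest → capillary electrophoresis. Positive direction vs DMSO control.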

[6] = molecular target: Retinoic acid receptor alpha (Homo sapiens) (UniProt P10276); assay: ATG_RARa_TRANS: Attagene TRANS-FACTORIAL HepG2 Assay for human Retinoic Acid Receptor alpha (RARa) (AID 2283005; active = hit-call score of the fitted dose curve at least 0.9, where 1 is the maximum)
Chain of Retinoic acid receptor alpha (Homo sapiens) (P10276 whole entry, looked up, the tested form may be a part): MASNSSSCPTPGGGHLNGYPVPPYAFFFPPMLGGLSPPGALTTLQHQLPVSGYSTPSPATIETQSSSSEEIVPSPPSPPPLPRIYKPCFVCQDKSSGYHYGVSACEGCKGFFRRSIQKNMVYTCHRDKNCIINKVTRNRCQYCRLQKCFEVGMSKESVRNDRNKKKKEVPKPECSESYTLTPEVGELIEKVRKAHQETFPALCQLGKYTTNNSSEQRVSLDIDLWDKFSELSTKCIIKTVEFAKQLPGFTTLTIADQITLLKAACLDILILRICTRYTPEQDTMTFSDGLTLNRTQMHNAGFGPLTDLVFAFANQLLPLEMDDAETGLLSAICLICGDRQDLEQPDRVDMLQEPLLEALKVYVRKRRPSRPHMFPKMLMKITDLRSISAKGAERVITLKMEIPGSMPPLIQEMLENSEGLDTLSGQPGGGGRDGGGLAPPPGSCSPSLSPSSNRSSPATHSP
Procedure, shortened: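 HepG2 cells transiently transfected with multiple reporter units expressing chimeric RARα-GAL4 fusion, with GAL4-UAS-driven reporters. After 24 h compound exposure, reporter mRNA induction quantified by RT-PCR and capillary electrophoresis with fluorescent labeling; gain-of-signal fitted relative to DMSO control.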

[7] = BSK_3C_Proliferation: Cell Proliferation Assessment in the BioMAP Diversity Plus: 3C Assay (AID 2283006); conditions: primary human endothelial cells (HUVEC);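 note: potency may reflect either rise or fall in cell number versus DMSO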
Procedure, shortened: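 Read-out is total protein by SRB absorbance at 560 nm, taken as a proxy for relative cell number. Primary human umbilical vein endothelium cultured below confluence was dosed for 48 h, TCA-fixed and SRB-stained; curves were fitted bidirectionally versus DMSO.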

[8] = molecular target: Nuclear receptor subfamily 1 group I member 2 (Homo sapiens) (UniProt O75469); assay: ATG_PXR_TRANS: Attagene TRANS-FACTORIAL HepG2 Assay for human Pregnane X Receptor (PXR) (AID 2283008; active = hit-call score of the fitted dose curve at least 0.9, where 1 is the maximum)
Chain of Nuclear receptor subfamily 1 group I member 2 (Homo sapiens) (O75469 whole entry, looked up, the tested form may be a part): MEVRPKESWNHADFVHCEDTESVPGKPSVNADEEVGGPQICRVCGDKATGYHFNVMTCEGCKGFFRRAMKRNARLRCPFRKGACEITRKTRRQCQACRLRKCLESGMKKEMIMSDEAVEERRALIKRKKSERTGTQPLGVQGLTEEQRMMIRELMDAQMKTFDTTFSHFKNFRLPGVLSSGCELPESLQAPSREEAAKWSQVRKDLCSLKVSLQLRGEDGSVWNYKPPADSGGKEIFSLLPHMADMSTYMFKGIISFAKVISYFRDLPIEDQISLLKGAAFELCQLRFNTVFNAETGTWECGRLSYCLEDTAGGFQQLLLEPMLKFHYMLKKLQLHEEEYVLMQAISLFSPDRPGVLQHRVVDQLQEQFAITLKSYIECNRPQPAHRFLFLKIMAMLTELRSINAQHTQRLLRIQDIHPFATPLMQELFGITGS
Procedure, shortened: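 Read-out is fluorescence of labelled reporter cDNA fragments separated by capillary electrophoresis after RT-PCR and HpaI digestion. Source: HepG2 cells carrying PXR-GAL4/UAS reporter constructs, treated 24 h; activity fitted upward relative to DMSO.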

[9] = molecular target: human Retinoic Acid Receptor gamma (RARg), RARG (gene 5916) (UniProt P13631); assay: ATG_RARg_TRANS: Attagene TRANS-FACTORIAL HepG2 Assay for human Retinoic Acid Receptor gamma (RARg) (AID 2283009; active = hit-call score of the fitted dose curve at least 0.9, where 1 is the maximum)
Chain of human Retinoic Acid Receptor gamma (RARg), RARG (gene 5916) (P13631 whole entry, looked up): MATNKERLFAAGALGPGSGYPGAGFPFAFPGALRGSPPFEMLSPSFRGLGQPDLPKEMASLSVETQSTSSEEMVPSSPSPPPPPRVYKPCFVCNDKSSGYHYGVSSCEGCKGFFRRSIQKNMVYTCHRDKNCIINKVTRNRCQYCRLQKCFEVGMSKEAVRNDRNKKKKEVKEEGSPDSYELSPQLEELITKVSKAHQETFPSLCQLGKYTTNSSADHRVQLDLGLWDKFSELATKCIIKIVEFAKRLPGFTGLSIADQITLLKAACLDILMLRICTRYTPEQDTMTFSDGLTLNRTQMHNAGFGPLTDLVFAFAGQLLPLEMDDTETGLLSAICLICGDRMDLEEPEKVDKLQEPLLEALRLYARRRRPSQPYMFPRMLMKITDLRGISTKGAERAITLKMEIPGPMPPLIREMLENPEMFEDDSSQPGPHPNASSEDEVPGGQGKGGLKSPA
Procedure, shortened: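 Transient transfection of HepG2 with multi-reporter constructs, then 24 h chemical treatment. Total RNA isolated, reverse-transcribed, PCR-amplified, fluorescently labelled and resolved by capillary electrophoresis; activity scored as mRNA induction versus DMSO.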

[10] = molecular target: human RAR-related Orphan Receptor gamma (RORg), RORC (gene 6097) (UniProt P51449); assay: ATG_RORg_TRANS: Attagene TRANS-FACTORIAL HepG2 Assay for human RAR-related Orphan Receptor gamma (RORg) (AID 2283011; active = hit-call score of the fitted dose curve at least 0.9, where 1 is the maximum)
Chain of human RAR-related Orphan Receptor gamma (RORg), RORC (gene 6097) (P51449 whole entry, looked up, the tested form may be a part): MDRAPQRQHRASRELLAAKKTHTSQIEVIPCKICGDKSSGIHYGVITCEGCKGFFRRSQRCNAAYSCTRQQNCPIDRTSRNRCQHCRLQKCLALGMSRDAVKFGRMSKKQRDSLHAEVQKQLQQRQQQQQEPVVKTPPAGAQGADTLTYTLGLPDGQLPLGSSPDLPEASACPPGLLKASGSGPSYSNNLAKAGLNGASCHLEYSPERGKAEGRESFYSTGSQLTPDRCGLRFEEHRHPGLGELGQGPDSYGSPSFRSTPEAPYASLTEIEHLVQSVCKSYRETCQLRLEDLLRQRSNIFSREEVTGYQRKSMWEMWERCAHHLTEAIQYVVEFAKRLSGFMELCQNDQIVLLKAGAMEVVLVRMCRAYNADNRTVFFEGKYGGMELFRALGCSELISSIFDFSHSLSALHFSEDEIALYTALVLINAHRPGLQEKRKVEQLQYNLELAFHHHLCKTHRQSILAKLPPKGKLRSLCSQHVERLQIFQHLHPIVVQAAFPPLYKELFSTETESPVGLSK
Procedure, shortened: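 First, HepG2 liver cells were transfected with GAL4-UAS-driven reporter constructs and the RORg-Gal4 fusion. Next, they were treated with chemical for 24 h. Finally, reporter mRNA was quantified by RT-PCR and capillary electrophoresis, with upward activity fitted against DMSO.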

[11] = molecular target: Retinoic acid receptor RXR-alpha (Homo sapiens) (UniProt P19793); assay: ATG_RXRa_TRANS: Attagene TRANS-FACTORIAL HepG2 Assay for human Retinoid X Receptor alpha (RXRa) (AID 2283012; active = hit-call score of the fitted dose curve at least 0.9, where 1 is the maximum)
Chain of Retinoic acid receptor RXR-alpha (Homo sapiens) (P19793 whole entry, looked up, the tested form may be a part): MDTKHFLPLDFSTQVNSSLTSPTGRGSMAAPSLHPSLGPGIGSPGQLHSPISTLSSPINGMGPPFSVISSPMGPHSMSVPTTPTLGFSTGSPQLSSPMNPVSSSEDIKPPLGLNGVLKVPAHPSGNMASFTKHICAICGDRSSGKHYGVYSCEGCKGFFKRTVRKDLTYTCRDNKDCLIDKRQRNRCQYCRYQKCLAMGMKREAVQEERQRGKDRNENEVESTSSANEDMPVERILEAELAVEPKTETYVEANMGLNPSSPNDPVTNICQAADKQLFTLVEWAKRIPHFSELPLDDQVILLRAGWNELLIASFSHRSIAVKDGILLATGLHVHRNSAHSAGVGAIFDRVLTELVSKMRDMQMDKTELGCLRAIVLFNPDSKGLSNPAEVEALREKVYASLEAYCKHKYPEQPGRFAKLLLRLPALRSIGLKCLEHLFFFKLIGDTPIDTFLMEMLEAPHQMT
Procedure, shortened: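 Transient transfection of human HepG2 with multiple GAL4-UAS reporter constructs; 24 h compound exposure; total RNA isolated, reverse-transcribed, PCR-amplified, 6-FAM labelled, HpaI-cut, resolved by capillary electrophoresis. Positive-direction fit versus DMSO.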

[12] = molecular target: human Retinoid X Receptor beta (RXRb), RXRB (gene 6257) (UniProt P28702); assay: ATG_RXRb_TRANS: Attagene TRANS-FACTORIAL HepG2 Assay for human Retinoid X Receptor beta (RXRb) (AID 2283013; active = hit-call score of the fitted dose curve at least 0.9, where 1 is the maximum)
Chain of human Retinoid X Receptor beta (RXRb), RXRB (gene 6257) (P28702 whole entry, looked up, the tested form may be a part): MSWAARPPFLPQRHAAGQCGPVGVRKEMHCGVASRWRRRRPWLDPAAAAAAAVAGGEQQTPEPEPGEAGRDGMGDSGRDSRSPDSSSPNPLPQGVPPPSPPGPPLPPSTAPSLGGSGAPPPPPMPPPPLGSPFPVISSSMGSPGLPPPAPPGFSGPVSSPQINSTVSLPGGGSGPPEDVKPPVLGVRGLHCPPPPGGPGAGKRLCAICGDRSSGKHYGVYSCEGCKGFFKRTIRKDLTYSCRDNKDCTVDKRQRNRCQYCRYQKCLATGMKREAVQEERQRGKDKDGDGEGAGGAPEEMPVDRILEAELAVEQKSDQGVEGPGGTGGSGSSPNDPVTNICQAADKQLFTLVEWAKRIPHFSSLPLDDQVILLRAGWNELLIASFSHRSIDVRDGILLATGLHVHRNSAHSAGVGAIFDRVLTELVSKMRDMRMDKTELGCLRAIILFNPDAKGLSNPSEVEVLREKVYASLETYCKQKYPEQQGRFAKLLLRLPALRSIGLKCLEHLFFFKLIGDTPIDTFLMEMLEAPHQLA
Procedure, shortened: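 Transfect HepG2 with GAL4-UAS multi-reporter constructs (chimeric NR-Gal4, TRANS format); dose compound 24 h; isolate RNA, RT-PCR, FAM primer extension, HpaI digest; quantify by capillary electrophoresis; positive direction vs DMSO.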

[13] = read-out: E-selectin (Homo sapiens) (UniProt P16581); assay: BSK_3C_Eselectin: BioMAP Diversity Plus: 3C Assay for Eselectin Biomarker Activity (AID 2283015); conditions: primary human endothelial cells (HUVEC); actives raise or lower the signal
Procedure, shortened: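 ELISA read-out of E-selectin on endothelial monolayers after 24 h chemical treatment. Human umbilical vein primary cells served as the system, with DMSO defining baseline activity for bidirectional fitting.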

[14] = read-out: Interleukin-1 alpha (IL1a), IL1A (gene 3552); assay: BSK_BE3C_IL1a: BioMAP Diversity Plus: BE3C Assay for Interleukin-1 alpha (IL1a) Biomarker Activity (AID 2283016); conditions: primary human bronchial epithelial cells; actives raise or lower the signal
Procedure, shortened: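 BE3C primary human bronchial epithelium; cpd 24 h; IL-1a by ELISA; bidirectional fit vs DMSO; parallel SRB (0.1% SRB, 10% TCA fix, 560 nm) for cytotoxicity.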

[15] = read-out: Monocyte Chemoattractant Protein-1 (MCP1), CCL2 (gene 6347); assay: BSK_3C_MCP1: BioMAP Diversity Plus: 3C Assay for Monocyte Chemoattractant Protein-1 (MCP1) Biomarker Activity (AID 2283017); conditions: primary human endothelial cells (HUVEC); actives raise or lower the signal
Procedure, shortened: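 ELISA read-out of MCP-1 from human umbilical vein endothelial cell cultures harvested 24 h post-dosing. Gain or loss of signal was fitted relative to DMSO.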

[16] = read-out: Monocyte Chemoattractant Protein-1 (MCP1), CCL2 (gene 6347); assay: BSK_4H_MCP1: BioMAP Diversity Plus: 4H Assay for Monocyte Chemoattractant Protein-1 (MCP1) Biomarker Activity (AID 2283018); conditions: primary human endothelial cells (HUVEC); actives raise or lower the signal
Procedure, shortened: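 ELISA read-out of MCP-1 from human vascular endothelial primary cells taken at 24 hours after compound exposure. Activity was fitted in both directions relative to DMSO, which served as negative control.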

[17] = read-out: Human Leukocyte Antigen - DR isotype (HLADR), HLA-DRA (gene 3122); assay: BSK_3C_HLADR: BioMAP Diversity Plus: 3C Assay for Human Leukocyte Antigen - DR isotype (HLADR) Biomarker Activity (AID 2283019); conditions: primary human endothelial cells (HUVEC); actives raise or lower the signal
Procedure, shortened: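 ELISA readout of surface HLA-DR on human umbilical vein endothelium, taken 24 h after chemical treatment. Gain- and loss-of-signal were both fitted relative to DMSO.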

[18] = molecular target: human RAR-related Orphan Receptor beta (RORb), RORB (gene 6096) (UniProt Q92753); assay: ATG_RORb_TRANS: Attagene TRANS-FACTORIAL HepG2 Assay for human RAR-related Orphan Receptor beta (RORb) (AID 2283010; active = hit-call score of the fitted dose curve at least 0.9, where 1 is the maximum)
Procedure, shortened: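 Readout is reporter-gene mRNA induction, detected as fluorescence after RT-PCR and capillary electrophoresis, fitted for gain of signal against DMSO controls. Transiently transfected HepG2 liver cells carrying GAL4-UAS reporter constructs were treated for 24 hours.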

Measured: AC50

Chain of E-selectin (Homo sapiens) (P16581 whole entry, looked up): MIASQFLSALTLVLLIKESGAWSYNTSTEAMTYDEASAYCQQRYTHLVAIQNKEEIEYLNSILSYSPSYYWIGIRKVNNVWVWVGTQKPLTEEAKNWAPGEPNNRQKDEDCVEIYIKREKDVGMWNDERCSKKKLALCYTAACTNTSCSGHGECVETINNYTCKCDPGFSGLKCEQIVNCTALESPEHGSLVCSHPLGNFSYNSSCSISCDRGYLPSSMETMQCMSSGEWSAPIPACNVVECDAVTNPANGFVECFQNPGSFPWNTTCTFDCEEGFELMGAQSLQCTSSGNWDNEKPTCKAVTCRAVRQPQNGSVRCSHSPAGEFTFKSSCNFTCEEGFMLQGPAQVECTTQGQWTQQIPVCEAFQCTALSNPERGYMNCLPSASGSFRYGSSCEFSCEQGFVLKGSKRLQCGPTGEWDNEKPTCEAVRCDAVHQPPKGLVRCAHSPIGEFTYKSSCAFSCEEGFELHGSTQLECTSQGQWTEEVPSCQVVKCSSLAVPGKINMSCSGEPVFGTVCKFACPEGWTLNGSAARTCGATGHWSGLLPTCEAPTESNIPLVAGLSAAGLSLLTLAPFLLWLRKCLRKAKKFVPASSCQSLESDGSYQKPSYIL

OC(c1ccc(Cl)cc1)(c1cncnc1)c1ccccc1Cl (stereo not drawn)
active: [7] 25.3 µM | [8] 32.8 µM | [16] 16.6 µM | [17] 10.8 µM
inactive: [1] | [2] | [3] | [4] | [5] | [6] | [8] | [9] | [10] | [11] | [12] | [13] | [14] | [15]

CCCN(CCC)c1c([N+](=O)[O-])cc(S(N)(=O)=O)cc1[N+](=O)[O-]
inactive: [3] | [4] | [5] | [6] | [9] | [18] | [10] | [11] | [12]
active: [1] 38.1 µM [middle of 4 runs] | [2] 37.9 µM [middle of 4 runs] | [3] 55.3 µM | [7] 30.8 µM [middle of 4 runs] | [8] 171 nM and 119 nM and 3.04 µM | [13] 37.1 µM [middle of 4 runs] | [14] 39.6 µM [middle of 4 runs] | [15] 36 µM [middle of 4 runs] | [16] 34.4 µM [middle of 4 runs] | [17] 38.6 µM [middle of 4 runs]
